The panel holds about 79,000 compounds, 15% with a hit somewhere; the sample as a whole holds those more often. A number with no mark means an inactive call. Active and inactive are the calls of the source. Rule as the data show it: active = growth inhibition above about 70%; inactive = the rest.

Test [1] can be described thus: NCI Yeast Anticancer Drug Screen. Data for the rad50 strain (AID 155).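 Also: 0% = growth of vehicle-only cultures of the same strain.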 The note with it: S. cerevisiae rad50 strain growth inhibition; at 50.0 µM; active compounds read high. The procedure, abridged:
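Readout: growth inhibition relative to vehicle-treated cultures. Compound exposure was carried out in a genetically defined yeast strain deficient in DNA damage repair.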

Test [2] in a line: NCI Yeast Anticancer Drug Screen. Data for the mec2-1 strain (AID 157). Conditions: S. cerevisiae mec2-1 strain, at 50.0 µM, active compounds read high. In a few lines: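 Each compound was tested on mec2-1 yeast, a strain altered in DNA damage repair or cell cycle control. Growth inhibition is reported relative to vehicle.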
Test [3] in a line: NCI Yeast Anticancer Drug Screen. Data for the sgs1 mgt1 strain (AID 161).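 Also: 0% = growth of cultures given vehicle only.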 Conditions: S. cerevisiae sgs1 mgt1 strain, at 50.0 µM, active compounds read high. The procedure, abridged: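 Genetically altered yeast, compound exposure, growth inhibition relative to vehicle.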
Test [4] is described as follows: NCI Yeast Anticancer Drug Screen. Data for the cln2 rad14 strain (AID 165).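 Also: 0% = growth equal to vehicle treated cultures.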 Conditions: S. cerevisiae cln2 rad14 strain, at 50.0 µM, active compounds read high. In a few lines:
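Test compounds were added to cln2 rad14 yeast cultures; inhibition of growth was then determined by comparison with vehicle treatment.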

Test [5] is described as follows: NCI Yeast Anticancer Drug Screen. Data for the bub3 strain (AID 167). The note with it: S. cerevisiae bub3 mutant strain, at 50.0 µM, active compounds read high. The procedure, abridged: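 Readout: yeast growth inhibition, expressed relative to vehicle-only wells. The test organism is a mutant strain from a panel with lesions in DNA repair or checkpoint genes.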
Test [6] can be described thus: NCI Yeast Anticancer Drug Screen. Data for the mlh1 rad18 strain (AID 175). The note with it: S. cerevisiae mlh1 rad18 strain growth inhibition; at 50.0 µM; active compounds read high. The procedure, abridged: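 Inhibition values reflect reduced growth of mutant yeast versus vehicle-treated controls following compound exposure; the mutations affect DNA damage repair.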

As for `O=C(Nc1ncnc2c1ncn2C1CCC(CO)O1)c1ccccc1` (stereo unspecified), the growth inhibition was -1.35% in test [1]; 2.15% in test [2]; 3.7% in test [3]; 7.45% in test [4]; 14% in test [5]; 16.9% in test [6].
As to `COC(=O)NN(C(=O)OC)C12CCCC1N(C(=O)OC)N(C(=O)OC)c1c2ccc2ccccc12` (stereo unspecified), the growth inhibition is 32.1% in test [1]; -1.55% in test [2]; 0.6% in test [3]; -4.9% in test [4]; 1.9% in test [5]; 6.75% in test [6].
Take `Cc1cccc(SC(=O)Nc2cc([N+](=O)[O-])ccc2Cl)c1`: the growth inhibition was 6.9% in test [1]; 4.4% in test [2]; 11.6% in test [3]; 10.6% in test [4]; 17.6% in test [5]; 20.5% in test [6].
For the compound `c1ccc2c(c1)ccc1nc3c4ccccc4c4ccccc4c3nc12`, the growth inhibition is 13.6% in test [1]; -2.85% in test [2]; -6.9% in test [3]; -3.45% in test [4]; 13% in test [5]; 13.8% in test [6].
For the compound `COc1c2ccoc2nc2c(O)c3c(c(CC=C(C)C)c12)OCO3`, the growth inhibition in test [1] was -6.65%; in test [2], -7%; in test [3] it was -4.7%; in test [4], 16.2%; in test [5] it was -4.9%; in test [6], -2.95%.
Turning to `Cc1ccc(OC/C=N\N=C(N)N)cc1C`, the growth inhibition in test [1] was -7.9%; in test [2], 16.4%; in test [3], 41.3%; in test [4], -6%; in test [5], 8.3%; in test [6], 17.1%.
In the case of `C/C(N=NS(=O)(=O)c1ccccc1)=C1\C=CC=CN1O`, the growth inhibition was -7.9% in test [1]; -1.5% in test [2]; -4.55% in test [3]; 2.5% in test [4]; 12.9% in test [5]; -9% in test [6].
As to `COC(=O)C(C)(Cc1ccc2c(c1)nnn2C(C)=O)NC(C)=O` (stereo unspecified), the growth inhibition in test [1] is -11.4%; in test [2] it was -1.25%; in test [3] it was -4.15%; in test [4], -2.45%; in test [5], 22.6%; in test [6], -51.9%.
Turning to `CCN(CC)C(=O)c1cccc(C(=O)N(CC)CC)n1`, the growth inhibition was 11.1% in test [1]; 3.6% in test [2]; 10.2% in test [3]; 39.4% in test [4]; 21.4% in test [5]; 24.7% in test [6].
Regarding `COc1ccc(-c2coc3cc(O)cc(O)c3c2=O)cc1`, the growth inhibition in test [1] is 36.6%; in test [2], 22.6%; in test [3], 59.4%; in test [4] it was 31.7%; in test [5] it was 58.4%; in test [6], 62.9%.
`O/N=C(/Cc1ccccc1)CC(O)(C(F)(F)F)C(F)(F)F`: the growth inhibition in test [1] was 90.8% (active); in test [2], 89.5% (active); in test [3], 87% (active); in test [4], 85.8% (active); in test [5] it was 86.7% (active); in test [6], 94.3% (active).
For `CC(=O)Nc1ccc(C=O)s1`, the growth inhibition was -0.65% in test [1]; 6% in test [2]; -15.4% in test [3]; -36.2% in test [4]; 1.65% in test [5]; -0.4% in test [6].
Regarding `O=C(COc1cc(Cl)c(Cl)cc1Cl)Nc1c(Cl)cc(Cl)cc1Cl`, the growth inhibition was 2.5% in test [1]; 5.8% in test [2]; -2.75% in test [3]; -18.6% in test [4]; -2.15% in test [5]; 22.7% in test [6].
With `O=C(O)C(CCc1ccccn1)c1ccccc1` (stereo unspecified), the growth inhibition in test [1] is -4.2%; in test [2], -26.2%; in test [3], -26.2%; in test [4] it was -17.6%; in test [5] it was -44.4%; in test [6], -0.55%.
For `O=C1c2cc(Br)ccc2-c2ccc(Br)c3cccc1c23`, the growth inhibition was -10.6% in test [1]; -20.8% in test [2]; -6.1% in test [3]; 10.3% in test [4]; -1.05% in test [5]; -20.3% in test [6].
As to `Cc1cc2c(cc1Cl)SC(NNC(=O)c1ccncc1)=NS2(=O)=O`, the growth inhibition was -42.5% in test [1]; -39.8% in test [2]; -45.9% in test [3]; -32.4% in test [4]; -63.4% in test [5]; -9.4% in test [6].
On to `CN(C)c1nc(N(C)C)n2c(-c3ccccc3[N+](=O)[O-])nnc2n1`, for which the growth inhibition in test [1] is 48.3%; in test [2], 18.4%; in test [3], 22%; in test [4] it was 23.4%; in test [5], 13.3%; in test [6], 33.4%.
Take `CCOC(=O)C(/C=C/c1cc(C)c(C)c(C)c1)(NC=O)C(=O)OCC`: the growth inhibition in test [1] was -3.25%; in test [2], 2.55%; in test [3] it was 9.6%; in test [4], 5.75%; in test [5], 12.1%; in test [6], -1.3%.
For the compound `CC1(O)CC2C=CC1CC2` (stereo unspecified), the growth inhibition in test [1] is 9.65%; in test [2], 7.15%; in test [3] it was 4.6%; in test [4] it was 4%; in test [5] it was 9.55%; in test [6], 13.8%.
Consider `Cc1ccccc1N=C(N)Nc1ccccc1`, for which the growth inhibition is 5.5% in test [1]; -4.85% in test [2]; -3.9% in test [3]; -43.3% in test [4]; -10.6% in test [5]; -6.7% in test [6].
Regarding `Cn1c(N)c(N=Cc2ccc(Cl)cc2)c(=O)n(C)c1=O`, the growth inhibition in test [1] was -9.2%; in test [2], 2.35%; in test [3], -5.5%; in test [4] it was -16.5%; in test [5], -7.75%; in test [6] it was -7.4%.

These data come from PubChem BioAssay (NCI).
